# Data taken from PubChem BioAssay (NCATS).
# Inconclusive results are not listed. Where a call stands in place of a potency, no number is given. Activity calls are given as the source filed them. Calls come from the whole dose curve; as a rule, active = well fitted curve in the direction sought with a large enough effect; inconclusive = small, poorly fitted or top-dose-only effect, or another doubt; inactive = no such curve, though single readings can be large; an effect the other way counts as inactive or inconclusive.
# Tests used:
# [1] = target: Glutathione peroxidase 1 (Homo sapiens) (UniProt P07203); test: Primary qHTS Assay for Inhibitors of Recombinant Selenoprotein Glutathione Peroxidase 1 (GPX1) (AID 1845191); note: nearly all actives have a fitted effect of over 65% in size; note: potency is the fitted concentration of half-maximal effect
# Sequence of Glutathione peroxidase 1 (Homo sapiens) (P07203 whole entry, looked up): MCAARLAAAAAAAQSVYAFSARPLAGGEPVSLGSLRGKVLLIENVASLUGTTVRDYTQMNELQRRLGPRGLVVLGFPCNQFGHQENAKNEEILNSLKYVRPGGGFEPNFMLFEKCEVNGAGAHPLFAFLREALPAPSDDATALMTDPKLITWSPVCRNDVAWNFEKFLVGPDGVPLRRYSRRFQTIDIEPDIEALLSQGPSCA
# How it was run: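 Recombinant GPX1 (10 nM final) was preincubated with compound for 30 min at room temperature, then reacted with 1 mM GSH, 0.5 mM CHP, 0.5 mM NADPH and 100 nM glutathione reductase; NADPH fluorescence (340/450 nm) was read at 0 and 15 min.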
# [2] = target: Phospholipid hydroperoxide glutathione peroxidase GPX4 (Homo sapiens) (UniProt P36969); test: Primary qHTS Assay for Inhibitors of Recombinant Selenoprotein Glutathione Peroxidase 4 (GPX4) (AID 1845192); note: nearly all actives have a fitted effect of over 65% in size; note: potency is the fitted concentration of half-maximal effect
# Sequence of Phospholipid hydroperoxide glutathione peroxidase GPX4 (Homo sapiens) (P36969 whole entry, looked up): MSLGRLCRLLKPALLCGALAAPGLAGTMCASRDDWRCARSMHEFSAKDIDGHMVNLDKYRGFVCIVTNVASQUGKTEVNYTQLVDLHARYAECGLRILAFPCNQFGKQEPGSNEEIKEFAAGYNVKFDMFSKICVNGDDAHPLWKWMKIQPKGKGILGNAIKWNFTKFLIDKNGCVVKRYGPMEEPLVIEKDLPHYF
# How it was run: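 GR-coupled readout: 100 nM GR, 1 mM GSH, 0.5 mM NADPH; NADPH fluorescence (ex 340/em 450 nm) read at t=0 and after 15 min RT. GPX4 200 nM, preincubated 30 min with compound; substrate 0.5 mM CHP.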
# [3] = Quantitative High-Throughput drug screen in 47 multiple myeloma cell lines against the NCATS MIPE library collection: EJM_DSMZ cell viability assay (AID 1918926; note: nearly all actives have a fitted effect of over 30% in size; note: potency is the fitted concentration of half-maximal effect)
# How it was run: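 Relative luminescence from CellTiter-Glo served as the viability signal, referenced to DMSO-treated (100%) and cell-free medium (0%) controls. Treatment lasted 48 hours at 37C with 500 cells per well.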
# [4] = target: Luciferin 4-monooxygenase (Photinus pyralis) (UniProt P08659); test: Primary firefly luciferase (FLuc) qHTS assay for identification of artifact compounds. (AID 1845220); settings: outcome: dose series up to 54.1 µM; note: nearly all actives have a fitted effect of over 60% in size
# How it was run: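 Reaction readout was CCD-imaged luminescence, taken 5 min after adding 10 nM purified firefly enzyme to compound-treated wells holding 10 uM luciferin and ATP in pH 7.6 buffer.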
# [5] = Primary fluorescence-based thiol-reactive (MSTI) qHTS assay for identification of artifact compounds. (AID 1845221);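 note: series mostly up to about 54 µM; thiol-reactive compounds lower the probe fluorescence signal; nearly all actives have a fitted effect of over 65% in size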
# How it was run: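 One-hour, room-temperature, dark incubation of compound with 4 uM MSTI in PBS (pH 7.4, 2% DMSO) precedes a fluorescence read at 525 nm excitation, 598 nm emission; Hill-equation fitting yields concentration-response values.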
# [6] = system: Nanoluciferase (engineered Oplophorus gracilirostris luciferase); test: Primary Nanoluciferase (NLuc) qHTS assay for identification of artifact compounds. (AID 1845222);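 note: NLuc secreted into diluted conditioned medium of S16 cells; series mostly up to about 54 µM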
# How it was run: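 Concentration-response data were obtained by luminescence after 5 min with Nano-Glo substrate at 1:100. The enzyme was diluted S16 NLuc-expressing cell medium, preincubated with compound for 15 min at RT. Curves were fitted with a 4-parameter Hill model.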
# [7] = Primary redox qHTS assay for identification of artifact compounds. (AID 1845223)
# How it was run: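 Amplex Red (25 uM) and HRP (250 mU/mL) in HBSS, with compounds for 15 min, then 250 uM DTT for 30 min, room temperature, dark. Fluorescence 525/598 nm read; normalized to DMSO and 10 uM DA3003; Hill fit.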
smiles,measurement,setting,value
C=C(C)[C@H]1Cc2c(ccc3c2O[C@@H]2COc4cc(OC)c(OC)cc4[C@@H]2C3=O)O1,Potency,[1],inactive
same,Potency,[2],inactive
same,Potency,[3],4.69 µM (active)
CNC(=O)c1ccc(N2C(=S)N(c3ccc(C#N)c(C(F)(F)F)c3)C(=O)C23CCC3)cc1F,Potency,[1],inactive
same,Potency,[2],inactive
same,outcome,[4],inactive
same,outcome,[5],inactive
same,outcome,[6],inactive
same,outcome,[7],inactive
same,Potency,[3],1.48 µM (active)
COc1ccc(Cc2nccc3cc(OC)c(OC)cc23)cc1OC,Potency,[1],inactive
same,Potency,[2],inactive
CCCC(C)(COC(N)=O)COC(=O)NC(C)C (configuration not stated),Potency,[3],inactive
C[C@@H]1[C@@H](CC(C[C@H]2O[C@@H]3O[C@]4(C)CC[C@@H]5[C@H](C)CC[C@@H]([C@H]2C)[C@@]35OO4)C[S+](=O)([O-])c2ccc(COC(=O)N(C)C)cc2)O[C@@H]2O[C@]3(C)CC[C@H]4[C@H](C)CC[C@@H]1[C@@]24OO3 (some centres not stated),Potency,[3],0.187 µM (active)
N[C@@H]1C[C@H]1c1ccccc1,Potency,[1],inactive
same,Potency,[2],inactive
CCCC1CCCCN1 (configuration not stated),Potency,[1],inactive
same,Potency,[2],inactive
C[C@H]1O[C@@H](O[C@H]2[C@@H](O)C[C@H](O[C@H]3[C@@H](O)C[C@H](O[C@H]4CC[C@@]5(C)[C@H](CC[C@@H]6[C@@H]5CC[C@]5(C)[C@@H](C7=CC(=O)OC7)CC[C@]65O)C4)O[C@@H]3C)O[C@@H]2C)C[C@H](O)[C@@H]1O,Potency,[1],inactive
same,Potency,[2],inactive
same,outcome,[4],inactive
same,outcome,[5],inactive
same,outcome,[6],inactive
same,outcome,[7],inactive
CN(C)[C@@H]1C(=O)C(C(N)=O)=C(O)[C@@]2(O)C(=O)C3=C(O)c4c(O)cccc4[C@@](C)(O)[C@H]3C[C@@H]12,Potency,[1],inactive
same,Potency,[2],inactive
same,Potency,[3],inactive
COC[C@H]1OC(=O)c2coc3c2[C@@]1(C)C1=C(C3=O)C2CCC(=O)[C@@]2(C)C[C@H]1OC(C)=O (some centres not stated),Potency,[1],inactive
same,Potency,[2],inactive
same,outcome,[4],inactive
same,outcome,[6],inactive
COc1ccc(C(=O)c2c(C)n(CCN3CCOCC3)c3ccccc23)cc1,Potency,[1],inactive
same,Potency,[2],inactive
same,Potency,[3],inactive
CC(C)NCC(O)c1ccccc1Cl (configuration not stated),Potency,[1],inactive
same,Potency,[2],inactive
N[C@@H](Cc1ccc(N(CCCl)CCCl)cc1)C(=O)O,Potency,[1],inactive
same,Potency,[2],inactive
same,Potency,[3],14.8 µM (active)
O=P1(NCCCl)OCCCN1CCCl (configuration not stated),Potency,[1],inactive
same,Potency,[2],inactive
same,Potency,[3],inactive
COC[C@@H](NC(C)=O)C(=O)NCc1ccccc1,Potency,[1],inactive
same,Potency,[2],inactive
same,Potency,[3],inactive
O=C(O)C(=O)c1cn(Cc2ccccc2)c2ccc(-c3ccc(OC(F)(F)F)cc3)cc12,Potency,[1],inactive
same,Potency,[2],9.04 µM (active)
same,outcome,[4],inactive
same,outcome,[5],inactive
same,outcome,[6],inactive
same,outcome,[7],inactive
same,Potency,[3],inactive
Cc1cc(SCc2sc(-c3ccc(C(F)(F)F)c(F)c3)nc2C)ccc1OCC(=O)O,Potency,[1],12.8 µM (active)
same,Potency,[2],inactive
same,outcome,[5],inactive
same,outcome,[6],inactive
same,Potency,[3],inactive
CCC(COC(=O)c1cc(OC)c(OC)c(OC)c1)(c1ccccc1)N(C)C (configuration not stated),Potency,[1],inactive
same,Potency,[2],inactive
COc1ccc2c(c1OC)CN1CCc3cc4c(cc3C1C2)OCO4 (configuration not stated),Potency,[1],inactive
same,Potency,[3],20.9 µM (active)
CNC(=O)N1N=C(c2ccc(N)cc2)c2cc3c(cc2CC1C)OCO3 (configuration not stated),Potency,[1],inactive
same,Potency,[2],inactive
same,outcome,[4],inactive
same,outcome,[6],inactive
same,outcome,[7],inactive
same,Potency,[3],11.8 µM (active)
